Paper PMC5540273 (PLoS ONE, 2017)

Tests used:
Conditions in all cases: concentration: 1 μM, replicates: in singlicate; n = 1
DCAMKL2 = system: T1, DCAMKL2
T1 construct: gene DCLK2

DCAMKL3 = system: T2, DCAMKL3
T2 construct: gene DCLK3

DDR1 = system: DDR1
DDR2 = system: DDR2
DLK = system: T3, DLK
T3 construct: gene MAP3K12

DMPK2 = system: T4, DMPK2
T4 construct: gene CDC42BPG

DMPK = system: DMPK
DRAK1 = system: T5, DRAK1
T5 construct: gene STK17A

DRAK2 = system: T6, DRAK2
T6 construct: gene STK17B

DYRK1A = system: DYRK1A
DYRK1B = system: DYRK1B
DYRK2 = system: DYRK2
EGFR = system: EGFR
EIF2AK1 = system: EIF2AK1
EPHA1 = system: EPHA1
EPHA2 = system: EPHA2
EPHA3 = system: EPHA3
EPHA4 = system: EPHA4
EPHA5 = system: EPHA5
EPHA6 = system: EPHA6
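Also: KINOMEscan kinase panel screen.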

SMILES | %Inh (DCAMKL2) | %Inh (DCAMKL3) | %Inh (DDR1) | %Inh (DDR2) | %Inh (DLK) | %Inh (DMPK2) | %Inh (DMPK) | %Inh (DRAK1) | %Inh (DRAK2) | %Inh (DYRK1A) | %Inh (DYRK1B) | %Inh (DYRK2) | %Inh (EGFR) | %Inh (EIF2AK1) | %Inh (EPHA1) | %Inh (EPHA2) | %Inh (EPHA3) | %Inh (EPHA4) | %Inh (EPHA5) | %Inh (EPHA6)
CN(C)CCNS(=O)(=O)c1ccc(-c2ccnc3[nH]ccc23)cc1 [GSK977620] | 16% | 15% | 7% | 0% | 26% | 30% | 74% | 71% | 28% | 69% | 47% | 64% | 37% | 0% | 24% | 14% | 0% | 0% | 0% | 0%
COc1cccc(-c2nc(-c3ccccc3)[nH]c2-c2ccncc2)c1 [SB-610250] | 22% | 14% | 78% | 49% | 16% | 68% | 0% | 0% | 0% | 22% | 20% | 2% | 12% | 5% | 18% | 0% | 0% | 17% | 0% | 9%
O=C(Nc1n[nH]c2nc(-c3cccc(O)c3)ccc12)C1CC1 [SB-711805] | 0% | 49% | 0% | 20% | 0% | 0% | 0% | 24% | 12% | 76% | 86% | 79% | 5% | 0% | 13% | 0% | 19% | 0% | 0% | 15%
COC(=O)Nc1nc2ccc(Oc3ccc(NC(=O)Nc4cc(C(F)(F)F)ccc4F)cc3)cc2[nH]1.Cl [GW654607] | 0% | 36% | 100% | 94.2% | 13% | 9% | 0% | 0% | 1% | 13% | 42% | 13% | 29% | 26% | 90.9% | 98% | 39% | 96.8% | 66% | 97.7%
CC(C)c1nc(-c2cccc(NS(=O)(=O)c3c(F)cccc3F)c2)c(-c2ccnc(Nc3ccc(N4CCOCC4)nc3)n2)s1.Cl [GSK1723980] | 13% | 10% | 94.9% | 42% | 74% | 11% | 0% | 0% | 0% | 39% | 0% | 18% | 99.1% | 66% | 97.7% | 0% | 18% | 27% | 0% | 77%
NCCC(NC(=O)c1cc(Br)c(-c2ccnc3[nH]ccc23)s1)c1ccccc1.O=C(O)C(F)(F)F.O=C(O)C(F)(F)F (centres unmarked) [GSK1307810] | 0% | 0% | 0% | 26% | 33% | 99.8% | 64% | 74% | 0% | 44% | 70% | 57% | 19% | 0% | 10% | 1% | 35% | 0% | 0% | 0%
Cc1ccc(NC(=O)c2cccc(N3CCCCC3)c2)cc1-c1ccc(C(=O)NCC2CC2)cc1 [GSK1917008] | 19% | 0% | 100% | 64% | 8% | 100% | 3% | 0% | 9% | 27% | 0% | 18% | 35% | 8% | 18% | 33% | 4% | 37% | 3% | 34%
Fc1cc(Cl)ccc1Nc1ccnc2cc(-c3ccc(CN4CCOCC4)o3)ccc12 [GW560109] | 0% | 0% | 97.9% | 60% | 28% | 0% | 16% | 0% | 0% | 11% | 7% | 13% | 71% | 10% | 94.5% | 34% | 32% | 41% | 0% | 65%
Nc1ncc(-c2cn[nH]c2)c2scc(-c3ccc4c(c3)CCN4C(=O)Cc3ccccc3)c12 [GSK2593067] | 5% | 0% | 98.4% | 22% | 18% | 90.3% | 0% | 0% | 0% | 20% | 0% | 7% | 25% | 48% | 26% | 0% | 0% | 0% | 0% | 12%
CN(C)c1ncnc2nc[nH]c12 [SKF-31736] | 0% | 0% | 0% | 35% | 12% | 0% | 2% | 0% | 0% | 0% | 39% | 23% | 0% | 0% | 0% | 0% | 8% | 0% | 0% | 0%
